This note sets out measurements from PubChem BioAssay (NCI).

About 83,000 compounds went through this panel and 20% of them were active in at least one assay; those are over-represented in the sample as a whole.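 A percent growth of 40 corresponds to 60% growth inhibition; 0 means no net growth; -100 means all cells died. Active threshold: below 10.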 The source made the active and inactive calls.

The test system of the first experiment is NCI-H23 lung. Put plainly: NCI-60 one-dose screen, 48 h (100 = growth as untreated, 0 = no growth, -100 = all killed). Particulars: 10 µM unless noted.
Turning to `O=C(CSc1nc2sc3c(c2c(=O)n1-c1ccccc1)CCCCC3)N/N=C/c1cccc([N+](=O)[O-])c1`, the growth was 54.4% (inactive).

Consider `O=C(Nc1cccc(Cl)c1)Nc1cccc(Cn2c(=O)[nH]c3ccc(Oc4ncccn4)cc3c2=O)c1`, for which the growth was 33.1% (inactive).

Regarding `CCOC(=O)Cc1cnc(N/N=C(\C)c2cc3ccccc3o2)s1`, the growth was 86.5% (inactive).

For `COC1/C=C/OC2(C)Oc3c(C)c(O)c4c(O)c(c(/C=N/Nc5ccc([N+](=O)[O-])cc5[N+](=O)[O-])c(O)c4c3C2=O)NC(=O)C(C)=C/C=C/C(C)C(O)C(C)C(O)C(C)C(OC(C)=O)C1C` (stereo unspecified), the growth is 4.25% (active).

For `COC(=O)CC[C@@H]1O[C@@H](c2cccc(C(F)(F)F)c2)[C@@H](O)[C@H]1O`, the growth is 94.2% (inactive).

For the compound `COc1ccc(/C=N/NC(=O)c2ccc(-n3cc(-c4ccccc4)nn3)cc2)cc1OC`, the growth is 95.2% (inactive).

Regarding `COC(=O)c1c2c(c(C)[n+]([O-])c1C)C(=O)C(NCc1cccc(OC)c1)=CC2=O`, the growth was 25.4% (inactive).

In the case of `Nc1n[nH]c2cccc(C#Cc3cccc(C(=O)Nc4cc(C(F)(F)F)cc(C(F)(F)F)c4)c3)c12`, the growth is 73.8% (inactive).

As for `OB1OCc2cc(/C=C/c3cccc(C(F)(F)F)c3)ccc21`, the growth is 21.6% (inactive).

Consider `CNC(=O)c1[nH]cc(-c2ccc(OC)cc2)c1-c1cc(OC)c2c(c1OC)OCO2`, for which the growth is 97.6% (inactive).

As for `COc1ccc(-c2cc(-c3ccc(Cl)cc3)c(C#N)c(=O)n2Cc2ccc(C(=O)Nc3ccccc3N)cc2)cc1`, the growth was 77.2% (inactive).

For the compound `CC1CCc2c(C(=O)Nc3ncc(Cc4cccc([N+](=O)[O-])c4)s3)csc2C1` (stereo unspecified), the growth is 36.6% (inactive).

On to `N#Cc1nc(-c2ccc(Cl)cc2)oc1S(=O)(=O)N1CCN(c2ccc(F)cc2)CC1`, for which the growth was 88.6% (inactive).

For the compound `COc1c(B(O)O)cccc1-c1nc2c(F)cc3[nH]ncc3c2c2c1CCCC2`, the growth was -11.1% (active).

As for `O=S(=O)(NCCNc1nccc(-c2c(-c3ccc(F)c(O)c3)nc3sccn23)n1)c1ccc(O)cc1`, the growth was 54.6% (inactive).

Take `CCOC(=O)C(=O)C(C(=O)OCC)c1ccccc1` (stereo unspecified): the growth is 107% (inactive).

For the compound `COc1ccc(C(=O)/C=C/c2c(C(F)(F)F)nc3ccccn23)cc1OC`, the growth was 0.445% (active).

Regarding `CC(=O)O[C@H]1CC2CCC3C(CC[C@@]4(C)C3C[C@H]([N+]3(C)CCCCC3)[C@@H]4OC(C)=O)[C@@]2(C)C[C@@H]1N1CCCCC1` (stereo partly specified), the growth is 102% (inactive).

On to `O=C1c2ccc3c4c5ccc(c24)C(=O)N1CCCOCCCCOCCCNCc1ccc(cc1)CNCCCOCCCCOCCCN(C3=O)C5=O`, for which the growth was -52.3% (active).

Take `CC(O)(c1ccccc1)C(c1ccccc1)C1CCCCN1` (stereo unspecified): the growth was 107% (inactive).

For the compound `CCCC/C=C/[C@@H]1C[C@H]1CCO`, the growth is 102% (inactive).

Take `COc1ccc(OC)c(Nc2nnc(-c3ccc(O)c(OC)c3)o2)c1`: the growth was 70.7% (inactive).

For `N#CC1=C(N)Oc2c(ccc3ccccc23)C1c1ccccc1` (stereo unspecified), the growth is 25.7% (inactive).

For the compound `OCCn1cc(-c2nc(-c3c[nH]c4ncccc34)cs2)c2ccccc21`, the growth is 71.9% (inactive).

`Cn1cc(-c2csc(-c3cn(C(=O)OC(C)(C)C)c4ccc(Br)cc34)n2)c2ccnc(Cl)c21`: the growth is 81.7% (inactive).

On to `O=S(=O)(c1ccccc1)n1cc2c(c1)-c1nc(Nc3ncccn3)sc1CC2`, for which the growth is 61.9% (inactive).

Another experiment concerns NCI-H226 lung. Described as above. Particulars: 10 µM unless noted.
`CCOc1ccc(NC(=O)CSc2oc(-c3ccccc3)nc2S(=O)(=O)c2ccc(C)cc2)cc1`: the growth was -18.8% (active).

For the compound `O=C(/C=C/c1cccc(Cl)c1)c1ccc(Nc2nc(Nc3ccc(F)cc3)nc(Nc3ccc(Cl)cc3)n2)cc1`, the growth was 118% (inactive).

For the compound `Cn1c(I)c(C#CCO[Si](C)(C)C(C)(C)C)c(=O)[nH]c1=O`, the growth was 108% (inactive).

As to `CC(=O)Oc1ccc(C)cc1C`, the growth is 107% (inactive).

Take `COc1cc(C2CC(c3ccc(Nc4nc(Nc5ccc(Cl)cc5)nc(Nc5ccc(Cl)cc5)n4)cc3)=NN2C(C)=O)cc(OC)c1OC` (stereo unspecified): the growth was 104% (inactive).

Turning to `c1cnc2c(-c3nc4ccc5[nH]ncc5c4c4c3CCCC4)c[nH]c2c1`, the growth was 42.6% (inactive).

Take `COc1ccc(/C=C/C(=O)c2cc3c(N)c(C(=O)Nc4cccc5ccccc45)sc3nc2C)cc1`: the growth was 85% (inactive).

Regarding `O=C1/C(=C/c2ccc([N+](=O)[O-])cc2)COc2ccc(O)cc21`, the growth was 100% (inactive).

Turning to `CCOCCNC1=C(Cl)C(=O)c2ccccc2C1=O`, the growth is 121% (inactive).

Regarding `CCN(CC)c1ccc(\C=N/N=C(N)/C(N)=N\N=C/c2ccc(N(CC)CC)cc2)cc1`, the growth was 103% (inactive).

On to `CSc1nc2ccccc2cc1/C=C1/C=C(c2ccccc2)NC1=O`, for which the growth is 92.9% (inactive).

On to `Cn1cc(-c2ccc3nc(-c4ccc(CC(=O)ONc5cc(C(C)(C)C)on5)cc4)cnc3c2)cn1`, for which the growth is 43.2% (inactive).

For the compound `Nc1ncnc2c1C(c1ccccc1)c1ccc3ccccc3c1O2` (stereo unspecified), the growth is 77.6% (inactive).

Take `N#Cc1nc(-c2ccc(F)cc2)oc1S(=O)(=O)N1CCOCC1`: the growth was 81.7% (inactive).

For `O=C(CSc1nc2sc3c(c2c(=O)n1-c1ccccc1)CCCCC3)N/N=C/c1cccc([N+](=O)[O-])c1`, the growth is 94.4% (inactive).

With `O=C(Nc1cccc(Cl)c1)Nc1cccc(Cn2c(=O)[nH]c3ccc(Oc4ncccn4)cc3c2=O)c1`, the growth is 64.4% (inactive).

On to `CCOC(=O)Cc1cnc(N/N=C(\C)c2cc3ccccc3o2)s1`, for which the growth was 80.5% (inactive).

Turning to `COC1/C=C/OC2(C)Oc3c(C)c(O)c4c(O)c(c(/C=N/Nc5ccc([N+](=O)[O-])cc5[N+](=O)[O-])c(O)c4c3C2=O)NC(=O)C(C)=C/C=C/C(C)C(O)C(C)C(O)C(C)C(OC(C)=O)C1C` (stereo unspecified), the growth was -57.2% (active).

With `COC(=O)CC[C@@H]1O[C@@H](c2cccc(C(F)(F)F)c2)[C@@H](O)[C@H]1O`, the growth is 103% (inactive).

Take `COc1ccc(/C=N/NC(=O)c2ccc(-n3cc(-c4ccccc4)nn3)cc2)cc1OC`: the growth was 92.7% (inactive).

As to `COC(=O)c1c2c(c(C)[n+]([O-])c1C)C(=O)C(NCc1cccc(OC)c1)=CC2=O`, the growth was 83.2% (inactive).

As to `Nc1n[nH]c2cccc(C#Cc3cccc(C(=O)Nc4cc(C(F)(F)F)cc(C(F)(F)F)c4)c3)c12`, the growth was 42.7% (inactive).

As to `OB1OCc2cc(/C=C/c3cccc(C(F)(F)F)c3)ccc21`, the growth is -10.2% (active).

Consider `CNC(=O)c1[nH]cc(-c2ccc(OC)cc2)c1-c1cc(OC)c2c(c1OC)OCO2`, for which the growth was 97.8% (inactive).

Turning to `COc1ccc(-c2cc(-c3ccc(Cl)cc3)c(C#N)c(=O)n2Cc2ccc(C(=O)Nc3ccccc3N)cc2)cc1`, the growth was 81.2% (inactive).

In the case of `CC1CCc2c(C(=O)Nc3ncc(Cc4cccc([N+](=O)[O-])c4)s3)csc2C1` (stereo unspecified), the growth was 54.1% (inactive).

Take `N#Cc1nc(-c2ccc(Cl)cc2)oc1S(=O)(=O)N1CCN(c2ccc(F)cc2)CC1`: the growth was 94.9% (inactive).

For the compound `COc1c(B(O)O)cccc1-c1nc2c(F)cc3[nH]ncc3c2c2c1CCCC2`, the growth is 9.55% (active).

With `O=S(=O)(NCCNc1nccc(-c2c(-c3ccc(F)c(O)c3)nc3sccn23)n1)c1ccc(O)cc1`, the growth was 37.4% (inactive).

With `CCOC(=O)C(=O)C(C(=O)OCC)c1ccccc1` (stereo unspecified), the growth was 107% (inactive).

`COc1ccc(C(=O)/C=C/c2c(C(F)(F)F)nc3ccccn23)cc1OC`: the growth is 79.4% (inactive).

As for `CC(=O)O[C@H]1CC2CCC3C(CC[C@@]4(C)C3C[C@H]([N+]3(C)CCCCC3)[C@@H]4OC(C)=O)[C@@]2(C)C[C@@H]1N1CCCCC1` (stereo partly specified), the growth is 106% (inactive).

`O=C1c2ccc3c4c5ccc(c24)C(=O)N1CCCOCCCCOCCCNCc1ccc(cc1)CNCCCOCCCCOCCCN(C3=O)C5=O`: the growth is 72.8% (inactive).

Regarding `CC(O)(c1ccccc1)C(c1ccccc1)C1CCCCN1` (stereo unspecified), the growth was 102% (inactive).

For the compound `CCCC/C=C/[C@@H]1C[C@H]1CCO`, the growth was 91.5% (inactive).

With `COc1ccc(OC)c(Nc2nnc(-c3ccc(O)c(OC)c3)o2)c1`, the growth is 77.1% (inactive).

For `N#CC1=C(N)Oc2c(ccc3ccccc23)C1c1ccccc1` (stereo unspecified), the growth is 61.6% (inactive).

Consider `OCCn1cc(-c2nc(-c3c[nH]c4ncccc34)cs2)c2ccccc21`, for which the growth was 58% (inactive).

For the compound `Cn1cc(-c2csc(-c3cn(C(=O)OC(C)(C)C)c4ccc(Br)cc34)n2)c2ccnc(Cl)c21`, the growth was 73.3% (inactive).

Turning to `O=S(=O)(c1ccccc1)n1cc2c(c1)-c1nc(Nc3ncccn3)sc1CC2`, the growth was 25.9% (inactive).
